The list is not random: actives were taken first. Their share in the collection is about 14%.
AID923: qHTS Assay for Allosteric/Competitive Inhibitors of Caspase-1: Spectroscopic Profiling in AFC Spectral Region; compound fluorescence, AFC spectral region (405/520 nm); Potency, µM (series often up to 57.5 µM), inactives show at the top dose fluorescence increase, most hits filed as activators; actives 1.1% (n = 75,000); AID 923, 2007; also: potency is read from the fitted curve at half-maximal effect; 0% is about no effect
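Baseline compound fluorescence (AFC region, 405 nm ex/520 nm em) taken from the intercept of kinetic reads with 50 nM caspase-1 and 5 uM Ac-WEHD-AFC; normalized to an on-plate AFC standard curve; compounds titrated up to 57 uM.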
HADH2 inh: HADH2 (human) dehydrogenase inhibition; Q99714; recombinant HADH2, NADH fluorescence, beta-hydroxybutyryl-CoA; actives 3.4% (n = 73,000); Potency, µM (series often up to 57.1 µM), without a hit: at the top dose activity change, negative = inhibition, usual class: inhibitors; also: potency is read from the fitted curve at half-maximal effect; % is scaled to controls: 0 for no effect and ±100 for the full control effect; nearly all actives have a fitted effect of over 60% in size
Target sequence (Q99714 whole entry, looked up, one chain of several): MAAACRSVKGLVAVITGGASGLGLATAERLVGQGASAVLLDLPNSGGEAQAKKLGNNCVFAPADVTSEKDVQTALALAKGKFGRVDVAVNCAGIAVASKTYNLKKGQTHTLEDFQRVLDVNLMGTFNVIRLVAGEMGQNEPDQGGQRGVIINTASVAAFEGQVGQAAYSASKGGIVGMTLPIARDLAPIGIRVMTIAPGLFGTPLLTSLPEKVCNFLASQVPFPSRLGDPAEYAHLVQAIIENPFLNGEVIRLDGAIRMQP
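E. coli-expressed His-tagged HADH2 tested at 20 nM in alkaline Tris buffer (pH 9.0); oxidation of 90 uM beta-hydroxybutyryl-CoA with 1 mM NAD+ tracked fluorimetrically for 4 min.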
4-MU autofl: compounds fluorescent in 4-MU spectral region; max dye-equivalent concentration, M; AID 589; compound autofluorescence, 340/450 nm, 4-MU equivalents; active compounds read high; actives 11% (n = 59,000); in the data active = max dye-equivalent concentration above about 10 nM; inconclusive = mostly about 1.1 nM to 9.6 nM
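Compounds in 100 mM Tris, pH 8.0, incubated 15 min at room temperature, then fluorescence read at 340 nm excitation/450 nm emission. Signal converted to 4-MU dye-equivalent concentration using an on-plate six-point 4-MU standard curve.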
HSD17B inhib: inhibitors of human HSD17B10 dehydrogenase | Q99714 | recombinant HSD17B10, NADH fluorescence kinetic | Potency, µM (top dose mostly 57.1 µM), for inactives: top-dose activity change, negative = inhibition, hits mostly inhibitors | actives 7.6% (n = 75,000);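 also: the protocol describes HADH2 (HSD17B10) and not the HSD17B4 of the title; potency is read from the fitted curve at half-maximal effect; % is scaled to controls: 0 for no effect and ±100 for the full control effect; nearly all actives have a fitted effect of over 70% in size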
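Activity followed as NADH fluorescence increase (ex 360, em 450 nm) every 30 seconds for 4 min, using final 90 uM beta-hydroxybutyryl CoA and 1 mM NAD+. Recombinant His-tagged enzyme, 20 nM, pH 9.0 Tris buffer, 15 min compound preincubation.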
CRE-bla Fsk: alters forskolin-stimulated CRE reporter signaling in CHO cells. CHO CRE-bla reporter (cAMP response element driving beta-lactamase), forskolin EC10, beta-lactamase ratio. Potency, µM (highest dose often 38.2 µM), for inactives: top-dose activity change, negative = inhibition, usual class: activators. actives 2.5% (n = 71,000). AID 662; active = well fitted activation curve with a large enough effect in the signal ratio, with a control signal flat, not every such curve was filed as active; inconclusive = small, poorly fitted or top-dose-only effect, or effect the other way, or a change in a side signal; the % refers to the signal ratio; also: potency is read from the fitted curve at half-maximal effect; % of control where 0% means no effect
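Titrated compounds plus EC10 NKH 477 on CHO CRE-bla cells, 3 h, 37 °C. CCF4, 2 h RT. Ratio 460/530 nm → AC50.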
A350 fluor: compound fluoresces in the Alexa 350 spectral region. actives 11% (n = 59,000). AID 590. max dye-equivalent concentration, M. Compound autofluorescence, 340/450 nm, Alexa 350 dye-equivalents; active compounds read high; in the data active = max dye-equivalent concentration above about 10 nM; inconclusive = mostly about 1.1 nM to 9.6 nM
* = called active by the depositor; i = inactive; ? = inconclusive; · = no result given; ! = not confirmed by another sample; [ ] = remark or other dose. Unless noted, calls follow the shape of the dose curve; as a rule, active = well fitted curve in the direction sought with a large enough effect; inconclusive = small, poorly fitted or top-dose-only effect, or another doubt; inactive = no such curve, though single readings can be large; an effect the other way counts as inactive or inconclusive.

SMILES	AID923	HADH2 inh	4-MU autofl	HSD17B inhib	CRE-bla Fsk	A350 fluor
O=C(CN(CC1CCCO1)C(=O)CCC(=O)Nc1ccccn1)NCC1CCCO1 (stereo not drawn)	0%	14%	1.9e-08M*	-7%	-17%	1.8e-08M*
Cc1ccc(C2C(C(=O)c3sc(C)nc3C)=C(O)C(=O)N2CCCN(C)C)o1 (stereo not drawn)	3%	?	2.4e-07M*	0%	?	2.9e-07M*
Cc1cc(C)c(C#N)c(N2CCCC(C(N)=O)C2)n1 (stereo not drawn)	1%	-7%	6.9e-08M*	32µM*	7%	6.8e-08M*
CCCCn1c(NCCN(C)C)nc2c1c(=O)[nH]c(=O)n2C	-1%	10%	i	-4%	5%	i
CC(C)(CO)NC(=O)CCCOc1ccc(Cl)cc1Cl	2%	2%	·	7%	5%	·
c1cnc(N2CCN(c3ncnc4c3oc3ccccc34)CC2)nc1	1%	7%	3.2e-08M*	-7%	?	4.5e-08M*
Clc1ccc2[nH]c3c(c2c1)CCc1cn[nH]c1-3	0%	57%	·	?	?	·
CC(=O)c1c(C)nc(-c2ccc(Cl)cc2Cl)n1O	0%	5%	i	3%	9%	i
Cc1ccc(C(C(=O)NCCc2ccccc2)N(C(=O)c2csnn2)C2CC2)o1 (stereo not drawn)	0%	-5%	?	2%	6%	?
O=C(c1ccc(Cl)c(Cl)c1)N1CCOCC1	0%	20%	i	16%	-2%	i
COc1ccc(C(O)c2nc3ccccc3s2)cc1 (stereo not drawn)	0%	-3%	i	4%	4%	i
CC(C)(C)n1nc2c(c1NC(=O)c1cccc(C(F)(F)F)c1)CS(=O)C2 (stereo not drawn)	1%	-1%	i	1%	-1%	i
CC(=O)OCC(=O)[C@@]1(O)CC[C@@H]2[C@@H]3CCC4=CC(=O)CC[C@@]4(C)[C@H]3C(=O)C[C@]21C	·	-15%	i	·	0%	i
c1ccc2c(c1)oc1c(N3CCOCC3)ncnc12	0%	1%	i	2%	?	i
CCSc1nc(-c2ccc(OC)cc2)n(-c2nc3ccccc3s2)n1	0%	?	i	32µM*	1%	i
Cc1cc(N=Cc2c(O)ccc3ccccc23)no1	1%	-24%	·	-20%	?	·
COc1cc([C@@H](O)CO)ccc1OS(=O)(=O)O	-4%	11%	i	7%	-3%	i
Cc1cc(CC(=O)O)c(C)cc1CC(=O)O	·	·	5.3e-08M*	·	·	6.3e-08M*
CC(=O)Nc1cccc(C(=O)Nc2ccccc2C(=O)O)c1	-1%	-7%	i	3%	-2%	i
O=C(O[C@@H]1Cc2c(O)cc(O)cc2OC1c1ccc(O)c(O)c1)c1cc(O)c(O)c(O)c1 (stereo partly drawn)	1%	·	·	13µM*	·	·
c1ccc(-c2oc3ncnc(NCCCN4CCOCC4)c3c2-c2ccccc2)cc1	0%	10µM*	i	32µM*	2.5µM*	i
Fc1ccc(C(c2ccc(F)cc2)N2CCN(C/C=C\c3ccccc3)CC2)cc1	2%	0%	2.1e-08M*!	-8%	?	1.9e-08M*!
CCn1c(=O)c2c(nc3n2CC(C)CN3CCc2ccccc2)n(C)c1=O (stereo not drawn)	0%	-6%	i	3%	6.3µM*	i
CN(C)c1ccc(CNC(=O)C2(C)C=CCN2C(=O)c2ccccc2)cc1 (stereo not drawn)	-1%	-4%	·	18%	-4%	·
COC(=O)c1cc(-c2c(C)oc3cc(O)ccc3c2=O)c(C)o1	1%	32µM*	3.8e-07M*	32µM*	9%	3.5e-07M*
SMILES	AID923	HADH2 inh	4-MU autofl	HSD17B inhib	CRE-bla Fsk	A350 fluor
COc1ccc(CCNC[C@H](O)c2ccc(O)cc2)cc1OC	-2%	-20%	i	-4%	?	i
COC(=O)CSc1nc(N)c2c3c(sc2n1)CCCC3	·	·	7.7e-08M*	·	·	9.1e-08M*
COc1cccc(-c2cc(C(=O)NCc3ccco3)no2)c1	0%	9%	i	-6%	?	i
Cc1nc(NC(C)c2ccccc2)c2oc3ccccc3c2n1 (stereo not drawn)	4%	-5%	?	-19%	?	?
O=C(Nc1ccc(N2CCOCC2)c(Cl)c1)c1ncn[nH]1	0%	-13%	i	9%	5%	i
Clc1cccc(Cl)c1Cn1cnc2c(N3CCCCCC3)ncnc21	1%	10%	?	16%	2µM*	?
COC(=O)COC(=O)c1ccc(O)cc1	3%	-20%	·	1%	-5%	·
N#Cc1c(NC(=O)CSc2ncnc3sccc23)oc(-c2ccco2)c1-c1ccco1	1%	16µM*	i	20µM*	?	i
CCOc1ccc2[nH]c(=O)c(CN(Cc3ccccc3)C(=O)N3CCCC3)cc2c1	0%	9%	7.4e-08M*	?	8%	8.8e-08M*
CCC1c2ccc(C)n2CCN1C(=O)Nc1ccccc1OC (stereo not drawn)	18%	-6%	1.8e-08M*	32µM*	-8%	2.1e-08M*
c1ccc2c(c1)OCC(c1nnc3sc(-c4ccc5c(c4)OCO5)nn13)O2 (stereo not drawn)	2%	?	1.6e-07M*	25µM*	14%	1.6e-07M*
COC(=O)c1cc(-c2c(C)oc3cc(OC)ccc3c2=O)c(C)o1	0%	3%	i	21%	11%	i
COc1ccc(-n2nnnc2SCC(=O)Nc2ccc3c(c2)OCCO3)cc1OC	-1%	9%	i	-5%	10µM*	i
CC1(C)Cc2c(C#N)c(NCCCO)nc(-c3ccccc3)c2CO1	2%	?	·	25µM*	10µM*	·
Cc1ccc2c(c1)N(CC(=O)NCCN1CCOCC1)C(=O)CO2	0%	3%	·	14%	-5%	·
Cc1c(C(=O)NC(C)C)oc2c1-c1[nH]ncc1CC2	-3%	-26%	?	32µM*	12%	?
N#Cc1cccc(NC(=O)N2CC[C@@]3(CCCN(C(=O)c4cccc(F)c4)C3)C2)c1	-2%	-10%	i	2%	-1%	i
CCOCCCNC(=O)C1CCN(S(=O)(=O)c2c(C)noc2/C=C\c2ccc(OC)cc2)CC1	1%	25µM*	1.2e-07M*	?	?	1.3e-07M*
CC(=NCCN1CCNCC1)C1=C(O)CC(C)(C)CC1=O	1%	8%	·	13%	3%	·

High-throughput results as filed in PubChem.
